Experimental data published in PubChem BioAssay (Tox21).
Records with an inconclusive call do not appear. Active and inactive are the calls of the source. Unless noted, calls follow the shape of the dose curve; as a rule, active = well fitted curve in the direction sought with a large enough effect in the repeat runs; inconclusive = weak or mixed curves; inactive = no such curve, though single readings can be large; an effect the other way counts as inactive or inconclusive.

Legend:
[1] = qHTS assay to identify small molecule antagonists of the thyroid receptor (TR) signaling pathway - cell viability counter screen (AID 743064); also: nearly all actives have a fitted effect of over 50% in size
Method in brief: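 Counter screen for cytotoxicity: compound plus T3 (1 nM final) on GH3.TRE-Luc cells, 23.5 h at 37 °C, then fluorescence viability readout with CellTiter-Fluor.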

[2] = qHTS assay to identify small molecule antagonists of the thyroid receptor (TR) signaling pathway (AID 743065); also: series mostly up to about 70 µM; nearly all actives have a fitted effect of over 55% in size
Method in brief: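 Antagonism measured as loss of luciferase signal in GH3 cells stably carrying a TRE-luciferase reporter, co-treated with compound and T3 (1 nM final) for 23.5 h at 37 C. Viability was read in the same well by CellTiter-Fluor.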

[3] = tested on: thyroid hormone receptor (rat, GH3 cells); assay: qHTS assay to identify small molecule agonists of the thyroid receptor (TR) signaling pathway (AID 743066; calls by dose curve)
[4] = qHTS assay to identify small molecule antagonists of the estrogen receptor alpha (ER-alpha) signaling pathway - cell viability counter screen (AID 743074; calls by dose curve;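 also: HEK293 cells carrying ER-alpha-UAS-bla reporter stimulated with 17beta-estradiol; nearly all actives have a fitted effect of over 45% in size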)
[5] = qHTS assay to identify small molecule antagonists of the estrogen receptor alpha (ER-alpha) signaling pathway using the BG1 cell line - cell viability counter screen (AID 743081);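 also: compound given together with 17beta-estradiol as the ER stimulus; series mostly up to about 70 µM; nearly all actives have a fitted effect of over 45% in size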
Aromatase (Homo sapiens) = Aromatase (Homo sapiens) (UniProt P11511); assay: qHTS assay to identify aromatase inhibitors (AID 743083); also: series mostly up to about 70 µM; nearly all actives have a fitted effect of over 55% in size
Aromatase (Homo sapiens), sequence (P11511 whole entry, looked up): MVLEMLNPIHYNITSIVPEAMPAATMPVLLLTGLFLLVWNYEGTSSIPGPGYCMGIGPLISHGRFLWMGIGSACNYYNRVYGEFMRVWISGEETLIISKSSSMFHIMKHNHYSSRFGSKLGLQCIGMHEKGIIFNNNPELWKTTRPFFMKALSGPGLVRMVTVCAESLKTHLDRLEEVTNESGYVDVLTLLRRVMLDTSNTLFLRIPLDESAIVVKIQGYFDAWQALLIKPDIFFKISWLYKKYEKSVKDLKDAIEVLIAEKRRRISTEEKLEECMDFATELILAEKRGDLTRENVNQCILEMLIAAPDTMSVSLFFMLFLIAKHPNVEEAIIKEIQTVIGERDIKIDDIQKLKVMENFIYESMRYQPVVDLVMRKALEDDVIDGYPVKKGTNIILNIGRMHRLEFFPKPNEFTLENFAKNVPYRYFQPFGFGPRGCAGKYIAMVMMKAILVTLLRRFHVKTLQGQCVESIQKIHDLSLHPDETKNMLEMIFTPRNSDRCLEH

[6] = qHTS assay to identify aromatase inhibitors - cell viability counter screen (AID 743084);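 also: cells stimulated with testosterone during compound exposure; nearly all actives have a fitted effect of over 55% in size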
[7] = qHTS assay to identify small molecule that activate the aryl hydrocarbon receptor (AhR) signaling pathway - cell viability counter screen (AID 743086);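 also: HepG2 liver cells carrying the AhR DRE luciferase reporter; series mostly up to about 70 µM; nearly all actives have a fitted effect of over 45% in size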
Method in brief: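 Cytotoxicity counter screen: CellTiter-Fluor signal (30 min, 37 C) in 4000 HepG2 cells/well carrying the DRE-luciferase reporter, following 24 h compound exposure at 37 C.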

[8] = biological target: Peroxisome proliferator-activated receptor gamma (Homo sapiens) (UniProt P37231); assay: qHTS assay to identify small molecule agonists of the peroxisome proliferator-activated receptor gamma (PPARg) signaling pathway (AID 743094; active = well fitted activation curve with a large enough effect in the signal ratio in the repeat runs, not every such curve was filed as active; the % refers to the signal ratio)
Peroxisome proliferator-activated receptor gamma (Homo sapiens), sequence (P37231 whole entry, looked up): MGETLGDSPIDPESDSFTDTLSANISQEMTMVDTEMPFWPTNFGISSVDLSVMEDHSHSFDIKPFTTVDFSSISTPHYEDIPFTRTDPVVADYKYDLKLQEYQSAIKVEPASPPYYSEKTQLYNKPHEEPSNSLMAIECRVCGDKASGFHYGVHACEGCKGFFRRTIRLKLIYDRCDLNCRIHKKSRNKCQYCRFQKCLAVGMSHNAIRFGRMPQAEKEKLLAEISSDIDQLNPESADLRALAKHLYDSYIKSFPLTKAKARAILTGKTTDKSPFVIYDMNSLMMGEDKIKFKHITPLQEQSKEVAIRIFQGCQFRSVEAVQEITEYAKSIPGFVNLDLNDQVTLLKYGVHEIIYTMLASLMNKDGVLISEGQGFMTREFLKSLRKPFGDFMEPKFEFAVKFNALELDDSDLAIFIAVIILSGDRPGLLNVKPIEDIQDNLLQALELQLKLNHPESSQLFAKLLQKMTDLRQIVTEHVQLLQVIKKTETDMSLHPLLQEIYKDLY
Method in brief: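 Compounds dissolved in DMSO were added to PPARg UAS-bla HEK293H cells for 17 h at 37C, and reporter expression was quantified by fluorescence intensity after 1 h with LiveBLAzer B/G FRET substrate.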

[9] = biological target: Peroxisome proliferator-activated receptor gamma (Homo sapiens) (UniProt P37231); assay: qHTS assay to identify small molecule antagonists of the peroxisome proliferator-activated receptor gamma (PPARg) signaling pathway (AID 743191; calls by dose curve; also: series mostly up to about 63 µM; nearly all actives have a fitted effect of over 30% in size)
Method in brief: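 Beta-lactamase reporter under UAS control in HEK293H PPARg-bla cells; compound treatment 17 h at 37C. Read-out: fluorescence intensity after 1 h room-temperature incubation with LiveBLAzer B/G FRET substrate.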

[10] = qHTS assay to identify small molecule antagonists of the peroxisome proliferator-activated receptor gamma (PPARg) signaling pathway - cell viability counter screen (AID 743194); also: nearly all actives have a fitted effect of over 55% in size
Method in brief: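 Viability was measured as CellTiter-Glo luminescence in GeneBLAzer PPARg UAS-bla HEK293H cells. These cells had been exposed 17 h at 37 C to compounds together with rosiglitazone at 50 nM final, with the beta-lactamase readout taken in the same wells.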

[11] = qHTS assay for small molecule agonists of the antioxidant response element (ARE) signaling pathway (AID 743202; active = well fitted activation curve with a large enough effect in the signal ratio in the repeat runs, not every such curve was filed as active; the % refers to the signal ratio)
Method in brief: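 Quantitative high-throughput format in HepG2 cells bearing an integrated ARE-beta-lactamase reporter. Compound exposure lasted 16 h at 37 C, and fluorescence was read 2 h after adding LiveBLAzer B/G substrate at room temperature.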

[12] = qHTS assay for small molecule activators of the heat shock response signaling pathway - cell viability counter screen (AID 743209); also: nearly all actives have a fitted effect of over 50% in size
Method in brief: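 Readout: CellTiter-Glo luminescence, 30 min at room temperature. System: HSE-bla HeLa cells, 1500/well, plated overnight. Treatment: compounds in DMSO, 5 h at 37 C.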

[13] = qHTS assay for small molecule activators of the heat shock response signaling pathway (AID 743210; active = well fitted activation curve with a large enough effect in the signal ratio in the repeat runs, with a control signal flat, not every such curve was filed as active; the % refers to the signal ratio;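 also: HeLa cells with beta-lactamase reporter driven by heat shock elements; series mostly up to about 63 µM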)
Method in brief: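 HeLa HSE-bla cells, overnight plating; cpd in DMSO 5 h, 37 C; LiveBLAzer B/G FRET substrate 2.5 h RT; fluorescence intensity read.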

[14] = biological target: Aryl hydrocarbon receptor (Homo sapiens) (UniProt P35869); assay: qHTS assay to identify small molecule that activate the aryl hydrocarbon receptor (AhR) signaling pathway (AID 743085);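 also: HG2L7.5c1 human HepG2 liver cells with stably integrated DRE-driven firefly reporter; series mostly up to about 70 µM; nearly all actives have a fitted effect of over 15% in size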
Aryl hydrocarbon receptor (Homo sapiens), sequence (P35869 whole entry, looked up): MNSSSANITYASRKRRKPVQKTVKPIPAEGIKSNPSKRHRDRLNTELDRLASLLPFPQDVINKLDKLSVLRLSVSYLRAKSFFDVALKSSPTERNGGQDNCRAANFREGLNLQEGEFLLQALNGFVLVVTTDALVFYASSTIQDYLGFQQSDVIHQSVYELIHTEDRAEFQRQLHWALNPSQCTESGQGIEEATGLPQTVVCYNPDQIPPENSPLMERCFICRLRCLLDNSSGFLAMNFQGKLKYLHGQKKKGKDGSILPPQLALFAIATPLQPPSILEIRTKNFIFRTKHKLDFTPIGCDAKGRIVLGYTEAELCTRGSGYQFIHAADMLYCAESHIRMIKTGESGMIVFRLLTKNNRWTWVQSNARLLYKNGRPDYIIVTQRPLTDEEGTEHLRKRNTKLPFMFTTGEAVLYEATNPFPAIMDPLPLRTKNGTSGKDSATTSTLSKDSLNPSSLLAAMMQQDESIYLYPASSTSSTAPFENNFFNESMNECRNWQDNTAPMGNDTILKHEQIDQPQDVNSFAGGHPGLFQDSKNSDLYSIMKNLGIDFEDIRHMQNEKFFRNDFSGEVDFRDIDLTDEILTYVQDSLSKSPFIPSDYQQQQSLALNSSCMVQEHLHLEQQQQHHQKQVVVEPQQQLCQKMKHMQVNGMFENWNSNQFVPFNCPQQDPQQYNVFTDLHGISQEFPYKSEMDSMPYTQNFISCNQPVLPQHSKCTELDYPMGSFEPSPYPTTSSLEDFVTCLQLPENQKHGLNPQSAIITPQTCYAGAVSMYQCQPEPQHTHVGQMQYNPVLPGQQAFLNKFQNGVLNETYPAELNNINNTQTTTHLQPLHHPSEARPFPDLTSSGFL
Method in brief: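 Measured in HG2L7.5c1 cells: CellTiter-Fluor signal (30 min incubation, 37C) for viability, then luciferase luminescence (30 min, room temperature). Compound contact time was 24 h at 37C, following a 5 h pre-incubation.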

[15] = qHTS assay for small molecule agonists of the antioxidant response element (ARE) signaling pathway - cell viability counter screen (AID 743203; calls by dose curve; also: nearly all actives have a fitted effect of over 55% in size)
Method in brief: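 Following 16 hrs of compound treatment at 37C, HepG2 cells with an ARE-controlled beta-lactamase gene were lysed with CellTiter-Glo. Luminescence was read after 30 min at room temperature.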

[16] = biological target: Estrogen receptor (Homo sapiens) (UniProt P03372); assay: qHTS assay to identify small molecule antagonists of the estrogen receptor alpha (ER-alpha) signaling pathway (AID 743069; active = well fitted curve in the direction sought with a large enough effect in the signal ratio in the repeat runs, not every such curve was filed as active; the % refers to the signal ratio)
Estrogen receptor (Homo sapiens), sequence (P03372 whole entry, looked up): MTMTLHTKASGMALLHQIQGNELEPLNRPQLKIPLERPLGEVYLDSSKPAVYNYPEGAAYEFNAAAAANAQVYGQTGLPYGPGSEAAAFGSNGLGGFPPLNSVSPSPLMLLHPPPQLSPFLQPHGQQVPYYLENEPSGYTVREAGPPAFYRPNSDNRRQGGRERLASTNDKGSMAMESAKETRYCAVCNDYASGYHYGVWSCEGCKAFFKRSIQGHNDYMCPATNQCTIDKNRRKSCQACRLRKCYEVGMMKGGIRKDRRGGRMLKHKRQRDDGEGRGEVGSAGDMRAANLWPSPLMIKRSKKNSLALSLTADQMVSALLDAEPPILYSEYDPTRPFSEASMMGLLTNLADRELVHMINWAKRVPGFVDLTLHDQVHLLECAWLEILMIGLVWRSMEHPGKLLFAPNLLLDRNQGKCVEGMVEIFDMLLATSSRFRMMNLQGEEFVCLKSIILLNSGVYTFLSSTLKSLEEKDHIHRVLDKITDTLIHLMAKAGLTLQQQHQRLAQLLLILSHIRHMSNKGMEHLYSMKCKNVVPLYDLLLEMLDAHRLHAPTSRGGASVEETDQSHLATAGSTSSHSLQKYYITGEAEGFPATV
Method in brief: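 ER-alpha-UAS-bla GripTite HEK293 line; 2% charcoal-stripped FBS overnight; plated, 4 hr 37C/5% CO2; cpd in DMSO + 17beta-estradiol, 18 hr 37C; LiveBLAzer B/G FRET substrate 2 hr RT; fluorescence intensity.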

[17] = biological target: Estrogen receptor (Homo sapiens) (UniProt P03372); assay: qHTS assay to identify small molecule agonists of the estrogen receptor alpha (ER-alpha) signaling pathway (AID 743075; calls by dose curve;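 also: HEK293 GripTite cells with ER-alpha and UAS-driven beta-lactamase reporter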)
[18] = biological target: Estrogen receptor (Homo sapiens) (UniProt P03372); assay: qHTS assay to identify small molecule agonists of the estrogen receptor alpha (ER-alpha) signaling pathway using the BG1 cell line (AID 743079); also: nearly all actives have a fitted effect of over 20% in size
[19] = qHTS assay to identify small molecule antagonists of the estrogen receptor alpha (ER-alpha) signaling pathway using the BG1 cell line (AID 743080; calls by dose curve;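 also: BG1 cells stimulated with 17beta-estradiol alongside compound; series mostly up to about 70 µM; nearly all actives have a fitted effect of over 25% in size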)
Method in brief: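 Luciferase inhibition measured with ONE-Glo after 30 min at RT in BG1Luc4E2 cells given test compounds and 17beta-estradiol for 21.5 h at 37 C; CellTiter-Fluor viability read in the same wells beforehand.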

Measured: Potency

CC(C)CC(=O)CC(C)CC(C)C (centres undefined)
not listed: [14] | [15] | [16] | [17] | [18] | [19]
inactive: all other assays above

C=CCc1ccc(OC)c(OC)c1
not listed: [9] | [16] | [17] | [18] | [19]
inactive: all other assays above

CCO[Si](CCCN)(OCC)OCC
not listed: [2] | [3] | [10] | [14] | [19]
inactive: all other assays above

O=C(O)Cn1c(=O)n(Cc2ccc(Br)cc2F)c(=O)c2ccc(Cl)cc21
not listed: [1] | [5] | [6] | [7] | [8] | [9] | [10] | [13]
inactive: all other assays above

O=C(O)CCCCCCCCC(=O)O
not listed: [10] | [11] | [13] | [16] | [17] | [18] | [19]
inactive: all other assays above

Clc1ccccn1
inactive: [1] | [2] | [3] | [4] | [5] | [7] | [10] | [11] | [15] | [12] | [13]

O=C(O)/C=C/C(=O)O
inactive: [10] | [12] | [13]

CC(C)CCCCCCCOC(=O)CCCCC(=O)OCCCCCCCC(C)C
not listed: [10] | [11] | [13] | [16] | [17] | [18] | [19]
inactive: all other assays above

COC(=O)CCCC(=O)OC
inactive: [1] | [2] | [3] | [4] | [5] | [7] | [12] | [13]
